Results taken from PubChem BioAssay AID2551 (National Center for Advancing Translational Sciences (NCATS), 2010).
About 17,000 (5.5%) of roughly 310,000 compounds were called active. Roughly 11% stayed inconclusive and do not appear here. Calls come from the whole dose curve; as a rule, active = well fitted inhibition curve with a large enough effect; inconclusive = small, poorly fitted or top-dose-only effect, or effect the other way; inactive = no such curve, though single readings can be large or run the other way. The entries come from a sample that favours actives as a whole.

The compounds below were run against Nuclear receptor ROR-gamma (Mus musculus) (UniProt P51450) (assay: qHTS for inhibitors of ROR gamma transcriptional activity). Details: Drosophila S2 Gal4-RORgamma UAS-luciferase reporter, 20 h; series mostly up to 53.6 µM; activity change, negative = inhibition: at the top concentration.
In short: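 Luminescence from a UAS-regulated Photinus luciferase reporter in stably transfected Drosophila Schneider cells is measured; decreased signal marks ROR gamma inhibition. Fusion expression is induced by 700 uM copper sulfate for 20 hr.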
% is set by controls: 0 for no effect and ±100 for the full control effect; potency is the fitted concentration of half-maximal effect.
Note: nearly all actives have a fitted effect of over 60% in size.

Nuclear receptor ROR-gamma (Mus musculus), sequence (P51450 whole entry, looked up, the tested form may be a part): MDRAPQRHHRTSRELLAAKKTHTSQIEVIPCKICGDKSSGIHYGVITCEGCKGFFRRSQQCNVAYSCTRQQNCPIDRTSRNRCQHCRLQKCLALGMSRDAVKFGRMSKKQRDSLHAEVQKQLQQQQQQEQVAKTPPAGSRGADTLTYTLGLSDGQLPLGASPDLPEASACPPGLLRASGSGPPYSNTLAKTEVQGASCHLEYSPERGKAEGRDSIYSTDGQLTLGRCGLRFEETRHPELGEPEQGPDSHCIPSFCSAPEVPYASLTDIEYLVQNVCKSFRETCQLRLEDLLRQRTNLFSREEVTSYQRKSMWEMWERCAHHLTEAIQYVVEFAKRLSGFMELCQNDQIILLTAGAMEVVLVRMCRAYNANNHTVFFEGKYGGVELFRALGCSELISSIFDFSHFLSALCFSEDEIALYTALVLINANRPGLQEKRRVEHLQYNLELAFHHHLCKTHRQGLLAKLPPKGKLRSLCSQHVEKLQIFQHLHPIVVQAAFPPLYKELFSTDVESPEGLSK

Activity change, negative = inhibition, inactive:
CCOC(=O)c1ccccc1NS(=O)(=O)c1c(C)nc2sccn2c1=O 35.7%
CCN1C(=NCc2ccc(OC)cc2)N[C@@H](CCc2ccccc2)[C@H](C(=O)NCc2ccc(OC)cc2)[C@H]1C 4.67%
O=C(COc1ccc(S(=O)(=O)Nc2cccc(C(F)(F)F)c2)cc1)N1CCOCC1 39.9%
C/C(=N\O)C1(C)N(O)C(C)(C)C(c2ccc(Br)cc2)=[N+]1[O-] (centres undefined) 9.2%
COc1ccc(S(=O)(=O)NCCCCOc2ccc(Cl)cc2)cc1 21.1%
COC(=O)c1ccc(COc2ccc(C#N)cc2)o1 -14.9%
COc1ccc(S(=O)(=O)N2CCOCC2)cc1C(=O)Nc1nc2ccccc2s1 -12.9%
Cc1cc(C)nc(N/N=C/c2c(CO)cnc(C)c2O)n1 -28.5%
C/C(=C\C(=O)c1ccc(Br)cc1)N1CCCCC1 -18.8%
CC(=O)Nc1ccc(NC(=O)C2CCCN(S(=O)(=O)c3ccc(Cl)cc3)C2)cc1 (centres undefined) -12.4%
CCOc1ccc2[nH]c3nc(SCC(=O)NC4CCCC4)nnc3c2c1 -11.8%
O=C(O)c1ccccc1CSc1nc2ccccc2s1 -0.569%
COc1ccc(C(CNC(=O)COc2ccc([N+](=O)[O-])cc2)N2CCCCC2)cc1 (centres undefined) -1.04%
Cc1ccnc(NC(=O)c2ccoc2C)c1 -20.2%
COCCCC1CCN(C(=O)C2CCC(=O)N(C3CCCCCC3)C2)CC1 (centres undefined) 1.67%
Cc1ccc(OCC(=O)NCCCNC(=O)c2cccnc2)cc1C -1.54%
Cc1ccc(Nc2nc(N3CCOCC3)nc(N3CCOCC3)n2)cc1Cl 3.19%
CCOC(=O)N1CCN(C(=O)C(=O)Nc2sc3c(c2C#N)CC(C)(C)OC3)CC1 9.29%
CCOc1c2ccc(C(=O)NCc3ccc4c(c3)OCO4)cc2nn1C -5.74%
Cc1nnc(SCC(N)=O)n1CC1CCCO1 (centres undefined) 0.52%
O=C(Nc1nc(-c2cccnc2)cs1)c1ccccc1F 10.5%
CCOc1cc(C2/C(=C(/O)c3ccc(S(=O)(=O)N4CCCCC4)cc3)C(=O)C(=O)N2CCOC)ccc1O (centres undefined) 3.43%
CCc1ccccc1NC(=O)NCCN1CCCCC1 8.95%
COc1ccc(CCNC(=O)c2cnc(Cl)c(Cl)c2)cc1 -3.9%
CCOc1ccc(CN2CCN(Cc3ccc4cc(F)ccc4n3)CC2CCO)cc1 (centres undefined) -21.1%
COc1ccc(-c2c3c(=O)n(C)c(=O)n(C)c3cn2-c2cccc(OC)c2)cc1 44.8%
CC(C)[C@@H](C(=O)O)N(Cc1cccc(CN([C@H](C(=O)O)C(C)C)S(C)(=O)=O)c1)S(C)(=O)=O 0.567%
COc1cc(C(=O)Nn2c(CC(C)C)nc3ccccc3c2=O)cc(OC)c1OC -37% [at 1.91 µM]
Cc1cccc(CSc2nnc(NC(=O)CSc3nnc(C)s3)s2)c1 -14.5%
Cc1cccc(C(=O)Nc2ccccc2C(=O)NCc2cccnc2)c1 -0.355%
Cc1ccn2c(=O)c(C(=O)NCCC3=CCCCC3)c(O)nc2c1 -18.2%
CC(C)=CCCC(C)CN1CCC(n2nccc2NC(=O)c2ccccc2)CC1 (centres undefined) -1.04%
N#CCC(=O)NC1CCC(CC2CCC(NC(=O)CC#N)CC2)CC1 (centres undefined) 21.4%
Nc1nnnn1CC(=O)N/N=C/c1ccc(-c2cccc(Cl)c2)o1 -17.9%
Clc1ccc(CN2CCN(/N=C/c3cccnc3)CC2)cc1 30.9%
Cc1ccc(-c2c3c(=O)n(C)c(=O)n(C)c3cn2-c2ccccc2O)cc1 -11.2%
CCNC(=O)CC1C(=O)N(c2ccc(OC)cc2)C(=O)N1CCOC (centres undefined) -1.87%
Cc1nn(-c2ccccc2)c(Cl)c1/C=N/NC(=O)c1nn(C)cc1[N+](=O)[O-] 21.6%
O=c1c(-c2cccc(Cl)c2)c[nH]n1-c1ccccc1 35.9%
COc1ccc(-c2[nH]ncc2CN(C)Cc2c(C)n[nH]c2C)c(OC)c1 -1.1%
O=C(Cc1ccccc1)Nc1ccc(NC(=O)c2cccnc2)cc1 28.3%
CC(=O)Nc1ccc(S(=O)(=O)N(C)CC(=O)NCCC2=CCCCC2)cc1 -2.84%
O=C(CCC(=O)N/N=C/c1ccc(Br)o1)N/N=C/c1ccc(Br)o1 -1.84%

Potency, active:
CN(C)CCCN(C(=O)c1ccc(S(=O)(=O)N2CCCCCC2)cc1)c1nc2ccc(Br)cc2s1 2.82 µM
COC(=O)c1cccnc1NC(=S)NC(C)C 1.78 µM
CCOC(=O)/C(=N\Nc1ccccc1[N+](=O)[O-])c1csc(Nc2ccccc2)n1 11.2 µM
CC(=O)Oc1c2c(c3c(c1CC=C(C)C)O[C@@]14C(=CC5CC1C(C)(C)OC4(C/C=C(\C)C(=O)O)C5=O)C3=O)OC(C)(CCC=C(C)C)C=C2 (some centres undefined) 5.62 µM
COc1ccc(C(=O)NC(=S)Nc2ccc(Cl)cn2)cc1OC 7.94 µM
CCS(=O)(=O)NCCc1ccc(OC)c(OC)c1 11.2 µM
C=CCNC(=S)NNc1ncnc2sc3c(c12)CC(C)(C)OC3 1.26 µM
CC1(C)C2CC=C(/C=N/NC(=O)c3ccc(Cl)cc3)C1C2 (centres undefined) 12.6 µM
O=C(NC(=S)N1CCN(Cc2ccccc2)CC1)c1ccccc1 1 µM
S=C(NN=C1CCN(Cc2ccccc2)CC1)NC1CCCCC1 2.24 µM
Cc1ccc(NC(=O)c2nc[nH]c2C(=O)N[C@@H](CCCCNC(=O)OC(C)(C)C)C(=O)OC(C)(C)C)cc1 8.91 µM
